Assay outcomes: PubChem, University of Kansas High Throughput Screening Laboratory
mHTT CaM bind – mHTT-calmodulin interaction abrogation; inhibition, % at 15 µM; 190,000 tested, 3.6% active; AlphaScreen His-mHTT/GST-CaM binding, luminescence; P42858;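 also: 0% = both proteins with DMSO and 100% = one protein alone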
Pf apPOL inh – Pf-apPOL DNA polymerase inhibition. 210,000 tested, 0.25% active. Recombinant Pf-apPOL, molecular beacon fluorescence, 1.5 h. inhibition, % at 10 µM. AID 1794808
* = called active by the depositor; nt = no result shown; ! = not confirmed by another sample. Shown are actives, neighbours in structure and some others; about 3.6% of the full set was active somewhere. Rule as the data show it: active = inhibition above about 50%; inactive = the rest.

SMILES | mHTT CaM bind | Pf apPOL inh
CCOc1ccc(S(=O)(=O)N=C(Nc2ccccn2)c2ccccc2)cc1 | 4.0 | 2.0
CC1C[N+](C)(CC(O)COc2ccc(C34CC5CC(CC(C5)C3)C4)cc2)CC(C)O1 (centres undefined) | 50.6* | -2.1
CN(C)c1ccc(C(=O)N2CCCC(c3ccnc(Nc4ccc(F)cc4)n3)C2)cc1 (centres undefined) | 88.3* | -2.8
O=[N+]([O-])c1cc(S(=O)(=O)N2CCc3ccccc32)ccc1N1CCc2ccccc21 | 74.0* | 28.3
COc1cc(OC)cc(C(=O)N2CCN(C(=O)c3ccc(-c4ccccc4)cc3)CC2)c1 | 11.2 | -3.9
CC(C)n1cnc2ccc(-c3noc(Cc4c[nH]c5ccccc45)n3)cc21 | 100.3* | -4.5
Cc1ccc(-c2nc(C=Nc3cc([N+](=O)[O-])ccc3C)c(O)o2)cc1 | 4.0 | -3.8
CN(CC(=O)NCc1ccccc1)S(=O)(=O)c1ccc2[nH]c3c(c2c1)CCCC3 | 46.2 | -3.8
CC(=O)NC1=NC(=O)/C(=C\c2ccc(-c3cccc(Cl)c3C)o2)S1 | -2.0 | -1.2
Cc1c(C)n(CC(O)CNC(C)c2ccccc2)c2ccccc12 (centres undefined) | 30.6 | -4.5
Fc1ccc(C2Nc3c(Cl)cccc3C3C=CCC32)cc1 (centres undefined) | 37.0 | -0.5
Cc1ccc(F)cc1S(=O)(=O)NCCC1CCN(C(=O)c2ccc(F)cc2)CC1 | 34.4 | -1.8
COc1cc2c(cc1OC)C(SC)=NC(C)(C)C2 | -1.0 | 94.9*!
COc1ccc(C2=N/C(=C\c3ccc(N(C)C)cc3)C(=O)O2)cc1Br | 20.0 | -2.8
O=C(Nc1ccc(Br)cc1)C1CC(=O)N(c2ccc(Br)cc2)C1 (centres undefined) | -9.5 | 1.7
COc1ccc(OCC(O)CN2CCN(c3ccc(OC)cc3)CC2)cc1 (centres undefined) | 2.2 | 0.4
O=C(c1cc(F)ccc1Cl)N1CCc2c(nc3cc(-c4ccccc4)[nH]n3c2=O)C1 | 71.3* | 2.7
CC(C)CC1C(=O)N(Cc2cn(Cc3ccco3)nn2)CCS(=O)(=O)N1Cc1ccc(-c2ccccc2)cc1 (centres undefined) | 67.8* | -3.7
CC1=C(C(=O)Nc2ccc(C)cc2)C2(CCC(C)CC2)OC1=O (centres undefined) | 7.0 | -0.3
Cc1cc(=O)n(CC(=O)Nc2ccc(Cl)cc2)c(N2CCCC2)n1 | 57.5* | -1.1
COc1cc(NC(=O)N2CCCC2c2cc(C(C)C)no2)cc(OC)c1 (centres undefined) | -6.5 | -5.2
CN(Cc1ccccc1)S(=O)(=O)c1cc(C(=O)Nc2ccc(F)c(F)c2)ccc1F | -1.0 | 27.2
Oc1c(C(Nc2ccccn2)c2ccc(F)cc2)ccc2cccnc12 (centres undefined) | 98.0* | -8.2
COc1ccc(CN2CCc3nc(Nc4ccc5c(c4)OCCO5)ncc3C2)cc1OC | 36.6 | 1.0
COc1ccc(-c2ccc(C)cc2)cc1[C@H]1[C@H]2C=CC[C@@H](C)[C@@H]2C(=O)N1Cc1ccccc1 | -1.7 | -4.3
SMILES | mHTT CaM bind | Pf apPOL inh
Cc1ccc(CN2CCN(C(=O)c3nc(C4CCC4)oc3C)CC2)cc1C | 39.4 | 1.9
CC(=O)N(C1=C(N2CCCC2)C(=O)c2ccccc2C1=O)c1ccc(F)c(F)c1 | 100.3* | -4.0
COc1ccc(-c2nc3n(n2)C(c2ccc(Cl)cc2)C2=C(CCCC2=O)N3)cc1OC (centres undefined) | 8.7 | -0.2
Cc1ccc(C2NC(C(=O)O)CS2)cc1[N+](=O)[O-] (centres undefined) | -3.0 | -5.2
CCC(C)NC(=O)C1CCN(c2cnc3nccnc3c2)CC1 (centres undefined) | 0.1 | -3.7
COc1ccc(-c2c([C@H]3[C@@H]4C=CCC[C@@]4(C)C(=O)N3Cc3ccccc3)ccc3ccccc23)cc1OC | 100.5* | 0.7
O=C(NCc1ccccc1)c1cc2cn(C3CC3)cc2s1 | 42.3 | 18.0
CN1c2cc(C(=O)NCc3ccc(F)c(Cl)c3)ccc2C(=O)N2CCCCC21 (centres undefined) | 56.1* | -4.1
COc1ccc(CN([C@H](C)CO)S(=O)(=O)N(Cc2ccccc2)[C@H](CO)C(C)C)cc1 | 16.3 | 2.0
O=C(Cc1nc(-c2ccccc2)n[nH]1)Nc1ccccc1 | -1.6 | -4.6
CCOC(=O)c1ccccc1NC(=O)CSc1nnc(-c2c[nH]c3ccccc23)n1C | 1.2 | -11.4
Cc1cc(N2CCN(C)CC2)nc2ccc(NC(=O)/C=C/c3cccc(Cl)c3)cc12 | 94.0* | -7.9
COc1ccc(OC)c(CNC(=O)c2ccc3[nH]c4c(c3c2)CN(C(C)=O)CC4)c1 | 43.7 | 7.7
COc1cccc(C(=O)Nc2ccc3oc(-c4ccncc4)nc3c2)c1 | 32.3 | -5.0
O=C(c1ccsc1)N1CCCN(C2CCN(Cc3ccc(F)cc3)C2=O)CC1 (centres undefined) | 18.7 | -1.3
Cc1ccc(N2C(=O)CCS2(=O)=O)cc1S(=O)(=O)Nc1cccc2cccnc12 | 74.6* | -119.6
C[C@@H]1CC=C[C@H]2[C@H]1C(=O)N(Cc1ccccc1)[C@H]2c1ccc(-c2ccoc2)cc1F | 60.0* | -7.0
COc1ccc(C)cc1C(=O)C1CC(C(=O)O)C(C)(C)C1C (centres undefined) | 3.6 | 58.7*
CC(C)(CO)NCC(O)Cn1c2ccc(Cl)cc2c2cc(Cl)ccc21 (centres undefined) | 96.7* | 0.0
CCC(=O)N1c2ccc(S(=O)(=O)NC(C)CC)cc2CC1C (centres undefined) | 2.0 | 9.0
COc1cccc(CN2CCOCC2)c1O | -0.1 | -1.0
O=C(c1ccoc1)N1CCC(n2c(-c3ccsc3)nc3cccnc32)C1 (centres undefined) | 4.8 | -5.7
COc1ccc(C2=NC3(CCNCC3)NC(c3cc(Br)ccc3O)C2)cc1 (centres undefined) | 70.5* | -1.5
Cc1ccc(C2CC(C(F)(F)F)n3nc(C(=O)N4CCN(c5ccccc5)CC4)cc3N2)cc1 (centres undefined) | 90.0* | -10.9
CC(=O)N1N=C(c2ccccc2)CC1c1ccccc1[N+](=O)[O-] (centres undefined) | 0.0 | -34.6
SMILES | mHTT CaM bind | Pf apPOL inh
CCOc1ccc(C(=O)Nc2ccc(N(CC)CC)cc2)cc1[N+](=O)[O-] | 9.9 | 0.8
COc1ccc(-c2ccc(CN3C(CC(C)C)C(=O)N(Cc4cn(Cc5ccco5)nn4)CCS3(=O)=O)cc2)cc1 (centres undefined) | 31.9 | -2.3
O=C(NCCc1ccccc1)[C@@H]1CC=C[C@@H]2CCN(Cc3ccc(Cl)c(Cl)c3)C(=O)[C@@H]21 | 99.5* | -9.1
Cc1ccc(Cl)cc1N1CCN(CC(O)c2ccc3c(c2)CCN3)CC1 (centres undefined) | 70.8* | -3.9
Cc1cccc(Oc2ncnc3sccc23)c1 | -24.0 | 2.8
COc1ccc(CNc2ccc([N+](=O)[O-])cc2C)c(OC)c1C | 1.4 | -6.4
Cc1cc(S(=O)(=O)N=C2C=CC(=O)c3ccccc32)ccc1Cl | 90.0* | -5.0
COC(=O)c1ccc2c(c1)CC(CNC(=O)c1ccccc1Br)O2 (centres undefined) | -3.6 | -7.6
COC(=O)c1cnc2nc(C)ccc2c1Nc1ccc(OC)cc1 | 13.3 | 2.5
CC1=CC=CN2C1=NC(=O)CC2(C)C(=O)NCc1ccccc1 (centres undefined) | -9.0 | -6.0
O=C(NCc1ccc(F)cc1)c1ccc(Cn2cc([N+](=O)[O-])cn2)o1 | 2.0 | -8.9
CCc1ccc(CN2CCC(C(=O)NCc3ccco3)CC2)cc1 | 8.2 | 0.9
CCN(CC)c1ccc(NC(=O)c2ccc(C)cc2Cl)cc1 | 34.5 | -8.2
CC(C)=C1SC(=O)N(CC(=O)Nc2ccc(S(N)(=O)=O)cc2)C1=O | -7.9 | -2.0
Cc1cc(C)c([N+](=O)[O-])c(C)c1C1C(C#N)=C(N)SC(N)=C1C#N | 65.0* | -2.1
O=C(c1ccco1)N1CCN(C2=NN=C(c3cccs3)CS2)CC1 | 95.7* | 50.1*
Cc1ccc(-c2cc(=O)n(CC(=O)Nc3ccc(C)c(C)c3)[nH]2)cc1 | 9.6 | 1.6
CC(C)n1cc2cc(C(=O)N(C)C)sc2c1 | 11.7 | 1.2
